Experiment in all cases: NCI-60 one-dose screen, 48 h (100 = growth as untreated, 0 = no growth, -100 = all killed)
Common to all, as to conditions: 10 µM

Assay [1] concerns SK-MEL-2 melanoma.
The test system of assay [2] is EKVX NSCLC.
Assay [3] concerns SN12C renal.
Assay [4] relates to UO-31 renal.
Assay [5] has as its system TK-10 renal.
For assay [6], the system named is ACHN renal.
Assay [7] has as its system CAKI-1 renal.
In assay [8] the test system is A498 renal.
The test system of assay [9] is MOLT-4 leukemia.
The test system of assay [10] is SR leukemia.
Assay [11] concerns RPMI-8226 leukemia.
Assay [12] has as its system OVCAR-8 ovarian.
Assay [13] has as its system OVCAR-5 ovarian.
Assay [14] deals with OVCAR-4 ovarian.
Assay [15] has as its system SK-OV-3 ovarian.
The test system of assay [16] is IGROV1 ovarian.
In assay [17] the test system is OVCAR-3 ovarian.
For assay [18], the system named is HS 578T breast.
The test system of assay [19] is NCI/ADR-RES ovarian.

Structures are written as SMILES. This is part of a sample that, as a whole, favours compounds with a hit. Of some 83,000 tested, about 20% had one in any assay.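 Growth was measured after 48 h exposure to one concentration of compound in 96-well plates. Values under 10 count as active.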 Values without a mark were called inactive. Active and inactive are the calls of the source.

As to `CCC(C)[C@H](NC(C)=O)C(=O)N[C@@H](CCCNC(=N)N)C(=O)N[C@@H](CCCCN)C(=O)N[C@@H](CC1CCC(O)CC1)C(=O)NC(C(=O)N[C@@H](CCSC)C(=O)N[C@@H](CCCNC(=N)N)C(=O)N[C@@]1(C)CCC/C=C\CCC[C@@](C)(C(=O)NC(C(=O)N[C@@H](CCC(=O)O)C(=O)N[C@@H](CC(C)C)C(=O)N[C@H](C(=O)N[C@@H](CCC(=O)O)C(N)=O)C(C)C)[C@@H](C)O)NC(=O)[C@H](CCC(N)=O)NC(=O)[C@H](CC(C)C)NC(=O)[C@H](CC(C)C)NC1=O)[C@@H](C)O` (stereo partly specified), the growth in [1] is 100%; in [2], 99.5%; in assay [3], 93.2%; in assay [4], 106%; in assay [5], 96.4%; in [6], 106%. The growth in assay [7] is 99.4%; in [8], 120%; in [9], 97.3%; in assay [10], 98.5%; in assay [11], 95%; in [12], 98.4%. Also, the growth was 115% in assay [13]; 100% in assay [14]; 98.4% in assay [15]; 100% in assay [16]; 104% in [17]; -7.65% (active) in assay [18]. The growth in [19] is 108%.

In the case of `CC[C@@H](C(=O)[C@@H](C)[C@@H](O)[C@H](C)[C@@H]1O[C@@H]([C@@H](CC)C(=O)O)CC[C@@H]1C)C1O[C@]2(C=CC(=O)[C@]3(CC[C@@](C)([C@H]4CC[C@](O)(CC)[C@H](C)O4)O3)O2)[C@H](C)C[C@@H]1C` (stereo partly specified), the growth was 40.7% in assay [1]; 38% in assay [2]; 27.6% in assay [3]; 24.3% in [4]; 57.7% in [5]; 31.6% in assay [6]. Further, the growth was 27% in [7]; -11.4% (active) in assay [8]; 40.6% in assay [9]; 31.3% in assay [10]; 4.99% (active) in assay [11]; 44.4% in assay [12]. For the same molecule, the growth was 56.1% in assay [13]; 47.7% in assay [14]; 69.1% in assay [15]; 27.2% in assay [17]; 30.6% in assay [18]; 40% in [19].

With `COc1ccc(C2=Cn3c(CCC(=O)c4nc5ccccc5[nH]4)nnc3SC2)cc1`, the growth in assay [1] was 106%; in [2] it was 90.3%; in assay [3] it was 98.9%; in assay [4], 82%; in assay [5], 125%; in [6], 110%. The growth was 96.9% in assay [7]; 58% in [8]; 43.2% in [9]; 18.9% in assay [10]; 61.7% in [11]; 120% in assay [12]. Moreover, the growth in [13] is 116%; in assay [15], 120%; in assay [16], 91.6%; in assay [17], 113%; in assay [18], 92.8%; in [19], 105%.

Regarding `Nc1ccn(Cc2nnc(CCC(=O)c3nc4ccccc4[nH]3)o2)c(=O)n1`, the growth in assay [1] was 100%; in assay [2], 84.1%; in assay [3] it was 87.1%; in [4] it was 44.2%; in assay [5] it was 100%; in assay [6] it was 87%. For the same molecule, the growth in assay [7] is 82.8%; in assay [8], 61.7%; in [9] it was 8.54% (active); in [10], 14.9%; in assay [11], 73.1%; in assay [12], 88.5%. Also, the growth in assay [13] is 98%; in assay [15], 98.7%; in [16] it was 65.3%; in assay [17] it was 102%; in [18], 81.3%; in assay [19], 86.1%.

`COc1ccc(/C=C/C(=O)C(=O)/C=C/c2ccc(OC)c(OC)c2)cc1OC`: the growth was 96.6% in [1]; 62.6% in assay [2]; 2.82% (active) in assay [3]; 0.571% (active) in assay [4]; 68.6% in assay [5]; -0.679% (active) in [6]. The growth in [7] was 84.3%; in assay [8], 72.9%; in assay [9], 23.4%; in [10], 4.78% (active); in assay [11] it was 3.5% (active); in [12] it was 19.5%. In addition, the growth is 60.5% in assay [13]; 61.9% in [14]; 97.8% in assay [15]; 10.1% in assay [16]; 3.9% (active) in [17]; 31.5% in assay [18]. The growth in assay [19] is 71.7%.

Regarding `Cc1cc(=O)n2nnc3cc(C(F)(F)F)ccc3n12`, the growth in [1] is 99.2%; in assay [2], 107%; in assay [3] it was 106%; in assay [4], 84%; in assay [5], 93.6%; in [6] it was 108%. Moreover, the growth in [7] is 113%; in assay [8] it was 103%; in [9], 91.3%; in assay [10] it was 104%; in assay [11], 107%; in assay [12] it was 111%. The growth is 121% in [13]; 116% in assay [14]; 114% in assay [17]; 117% in [18]; 110% in [19].

`CC(=O)N[C@H](C(=O)N[C@@H](CCCNC(=N)N)C(=O)N[C@@H](CCCCN)C(=O)N[C@@H](CCCNC(=N)N)C(=O)N[C@]1(C)CCC/C=C\CCC[C@@](C)(C(=O)N[C@@H](CC(C)C)C(=O)N[C@@H](CC(C)C)C(=O)N[C@@H](CCC(N)=O)C(=O)N[C@@H](CCC(=O)O)C(=O)N[C@@H](CCCNC(=N)N)C(=O)N[C@@H](CCC(=O)O)C(=O)N[C@@H](CC(C)C)C(=O)N[C@H](C(=O)N[C@@H](CCC(=O)O)C(N)=O)C(C)C)NC(=O)[C@H](CCCNC(=N)N)NC(=O)[C@H](CC(C)C)NC1=O)C(C)C`: the growth was 101% in assay [1]; 101% in assay [2]; 103% in [3]; 114% in assay [4]; 96.2% in [5]; 109% in [6]. In addition, the growth was 98.9% in [7]; 116% in [8]; 105% in assay [9]; 104% in [10]; 104% in assay [11]; 104% in assay [12]. The growth in assay [13] was 111%; in assay [14], 107%; in assay [15] it was 108%; in assay [16] it was 110%; in [17], 109%; in assay [18], 119%. In addition, the growth in assay [19] was 109%.

For `Clc1ccc(C2=NN=C3C(Cc4ccccc4)=Nc4ccccc4N3C2)cc1`, the growth in assay [1] was 105%; in assay [2], 86%; in assay [3], 83.2%; in [4], 63.1%; in [5], 68.4%; in [6] it was 63.2%. Moreover, the growth in [7] was 55.4%; in assay [8], 68.5%; in assay [9], 61.3%; in [10] it was 25.4%; in assay [11], 49.4%; in assay [12], 75.5%. In addition, the growth in assay [13] is 90%; in assay [15], 112%; in [16], 83.8%; in [17], 65.8%; in assay [18] it was 90.1%; in [19], 74.4%.

The values are drawn from PubChem BioAssay (NCI).
